Data as given in PubChem BioAssay (NCI).
Compounds without any hit were thinned out: in the full panel of roughly 83,000, 20% have a hit.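 Cell lines were cultured in 96-well plates, exposed to a single compound concentration, and assessed for percent growth 48 hours later.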 Calls of active or inactive are those of the source. The calls were made as follows: active = growth percent below 10; inactive = the rest.

Key:
Experiment in all cases: NCI-60 one-dose screen, 48 h (100 = growth as untreated, 0 = no growth, -100 = all killed)
Details in all cases: 10 µM unless noted
HCT-15 colon = tested on: HCT-15 colon
HT29 colon = tested on: HT29 colon
SNB-75 CNS = tested on: SNB-75 CNS
SNB-19 CNS = tested on: SNB-19 CNS
U251 CNS = tested on: U251 CNS
PC-3 prostate = tested on: PC-3 prostate
SK-MEL-5 melanoma = tested on: SK-MEL-5 melanoma
UACC-62 melanoma = tested on: UACC-62 melanoma
LOX IMVI melanoma = tested on: LOX IMVI melanoma
SK-MEL-28 melanoma = tested on: SK-MEL-28 melanoma

Measured: growth

C=CC(=O)N1CC=C(c2cc3c(N[C@H](C)c4ccccc4)ncnc3[nH]2)CC1
inactive: HCT-15 colon 82.6% | HT29 colon 54% | SNB-19 CNS 91.9% | U251 CNS 94.6% | PC-3 prostate 82.7% | SK-MEL-5 melanoma 95.5% | UACC-62 melanoma 85.5% | LOX IMVI melanoma 56.2% | SK-MEL-28 melanoma 104%
active: SNB-75 CNS -0.73%

C=CCOc1cccc(/C=C2\SC(=S)N(C3CC(=O)N(c4ccc(Br)cc4)C3=O)C2=O)c1 (stereo not given)
inactive: HCT-15 colon 97.5% | HT29 colon 115% | SNB-75 CNS 120% | SNB-19 CNS 96.5% | U251 CNS 96.6% | PC-3 prostate 93.1% | SK-MEL-5 melanoma 101% | UACC-62 melanoma 86.8% | LOX IMVI melanoma 93.1% | SK-MEL-28 melanoma 96.6%

CCNC(=O)N1CCc2cc(OC)c(OCCc3ccc(OC)nc3)cc2C1c1ccc(OC)cc1C (stereo not given)
inactive: HCT-15 colon 14% | SNB-75 CNS 25.9% | SNB-19 CNS 34.5% | U251 CNS 26.2% | PC-3 prostate 37.8% | SK-MEL-5 melanoma 23.6% | UACC-62 melanoma 22.7% | SK-MEL-28 melanoma 43.9%
active: HT29 colon 5.66% | LOX IMVI melanoma 7.09%

COc1cc(OC)cc(C(=O)Nc2cccc(C#Cc3cccc4[nH]nc(N)c34)c2)c1
active: HT29 colon 7.34% | SNB-75 CNS -18.6% | SK-MEL-5 melanoma -32.6%
inactive: HCT-15 colon 31.1% | SNB-19 CNS 57.2% | U251 CNS 22.5% | PC-3 prostate 31.9% | UACC-62 melanoma 23.1% | LOX IMVI melanoma 31.9% | SK-MEL-28 melanoma 50.3%

CCCCCCCn1cc2c(N[C@H](C)c3ccccc3)ncnc2n1
inactive: HCT-15 colon 91.5% | HT29 colon 113% | SNB-75 CNS 92.2% | SNB-19 CNS 94.3% | U251 CNS 102% | PC-3 prostate 92.6% | SK-MEL-5 melanoma 109% | UACC-62 melanoma 80.6% | LOX IMVI melanoma 99.2% | SK-MEL-28 melanoma 108%

O=C(NCc1ncc[nH]1)c1ccc(-c2nc3ccc4[nH]ncc4c3c3c2CCCC3)cc1
active: PC-3 prostate 2.66% | SK-MEL-5 melanoma 8.91% | UACC-62 melanoma 4.94% | LOX IMVI melanoma 3.29% | SK-MEL-28 melanoma -1.75%
inactive: HCT-15 colon 48% | HT29 colon 22.3% | SNB-75 CNS 30.1% | SNB-19 CNS 13.9% | U251 CNS 13.2%

COc1c(N2CC3CCCNC3C2)c(F)cc2c(=O)c(C(=O)N/N=C/c3ccc(N(C)C)cc3)cn(C3CC3)c12 (stereo not given)
active: HT29 colon -12% | LOX IMVI melanoma -22.6%
inactive: HCT-15 colon 16.4% | SNB-75 CNS 100% | SNB-19 CNS 78.3% | U251 CNS 49% | PC-3 prostate 60.4% | SK-MEL-5 melanoma 83.9% | UACC-62 melanoma 100% | SK-MEL-28 melanoma 97.8%

Nc1nc(N)c2c(n1)NC(c1ccc(Cl)cc1)CC(c1ccc(Nc3nc(NCCO)nc(N4CCOCC4)n3)cc1)=N2 (stereo not given)
inactive: HCT-15 colon 53.7% | HT29 colon 57.2% | SNB-75 CNS 72.5% | SNB-19 CNS 87.4% | U251 CNS 59.5% | PC-3 prostate 64% | SK-MEL-5 melanoma 67.4% | UACC-62 melanoma 89.9% | LOX IMVI melanoma 61.2% | SK-MEL-28 melanoma 83.5%

O=S(=O)(Oc1ccc(-c2nnc(Nc3ccccc3)s2)cc1)C(F)(F)C(F)(F)C(F)(F)C(F)(F)C(F)(F)C(F)(F)F
inactive: HCT-15 colon 98.7% | HT29 colon 109% | SNB-75 CNS 99.9% | SNB-19 CNS 101% | U251 CNS 107% | PC-3 prostate 110% | SK-MEL-5 melanoma 108% | UACC-62 melanoma 90.8% | LOX IMVI melanoma 99.8% | SK-MEL-28 melanoma 105%

O=C(NCCn1ccnc1)c1ccc(-c2nc3ccc4[nH]ncc4c3c3c2CCCC3)cc1
inactive: HCT-15 colon 97.5% | HT29 colon 88.4% | SNB-75 CNS 52.6% | SNB-19 CNS 55.6% | U251 CNS 58.6% | PC-3 prostate 47.6% | SK-MEL-5 melanoma 89.9% | UACC-62 melanoma 28.8% | LOX IMVI melanoma 66.3% | SK-MEL-28 melanoma 62.4%

O=C(CCn1c[n+](CC(=O)c2ccc(F)cc2)c2ccccc21)Nc1cccc2cccnc12
inactive: HCT-15 colon 106% | HT29 colon 58.6% | SNB-75 CNS 75.6% | SNB-19 CNS 71.1% | U251 CNS 79.3% | PC-3 prostate 63.4% | SK-MEL-5 melanoma 33.4% | UACC-62 melanoma 55.7% | LOX IMVI melanoma 84.6% | SK-MEL-28 melanoma 60.1%

NS(=O)(=O)c1ccc(Nc2nc(N/N=C/c3ccc(Cl)cc3)nc(Nc3ccccc3)n2)cc1
inactive: HCT-15 colon 76.4% | HT29 colon 34.2% | SNB-75 CNS 94.3% | SNB-19 CNS 81.8% | U251 CNS 54.6% | PC-3 prostate 51.7% | SK-MEL-5 melanoma 69.1% | UACC-62 melanoma 74.9% | LOX IMVI melanoma 60.4% | SK-MEL-28 melanoma 75.3%

COC(=O)C(Cc1ccccc1)Nc1nc(NC(Cc2ccccc2)C(=O)OC)nc(N2CCOCC2)n1 (stereo not given)
inactive: HCT-15 colon 106% | HT29 colon 101% | SNB-75 CNS 90.5% | SNB-19 CNS 104% | U251 CNS 105% | PC-3 prostate 103% | SK-MEL-5 melanoma 98.7% | UACC-62 melanoma 90.2% | LOX IMVI melanoma 105% | SK-MEL-28 melanoma 109%

O=S(=O)(NC1c2ccccc2C[C@H]1O)c1ccc(Cl)cc1Cl (stereo not given in full)
inactive: HCT-15 colon 94.6% | HT29 colon 109% | SNB-75 CNS 86.4% | SNB-19 CNS 96.3% | U251 CNS 98.7% | PC-3 prostate 84.1% | SK-MEL-5 melanoma 99.4% | UACC-62 melanoma 74.9% | LOX IMVI melanoma 93.3% | SK-MEL-28 melanoma 102%

Cn1cc(CNc2nc3ccc(OC/C(=C/F)CN)cc3o2)ccc1=O
inactive: HCT-15 colon 103% | HT29 colon 111% | SNB-75 CNS 110% | SNB-19 CNS 98% | U251 CNS 106% | PC-3 prostate 107% | SK-MEL-5 melanoma 104% | UACC-62 melanoma 95.1% | LOX IMVI melanoma 98.2% | SK-MEL-28 melanoma 99.4%

C#Cc1nc(/C=C/C(=O)c2nccn2C)cs1
active: HCT-15 colon -72.9% | HT29 colon -38.2% | SNB-75 CNS -3.26% | SNB-19 CNS -79.2% | U251 CNS -74.3% | PC-3 prostate -78.9% | SK-MEL-5 melanoma -84.2% | UACC-62 melanoma -84.3% | LOX IMVI melanoma -81.4% | SK-MEL-28 melanoma -31.9%

CS(=O)(=O)Nc1cc(-c2ccc3ncc(C#N)c(NCc4ccccc4F)c3c2)cnc1Cl
active: HCT-15 colon 8.34% | PC-3 prostate 6.54% | SK-MEL-5 melanoma -93.6% | UACC-62 melanoma -20.7% | LOX IMVI melanoma -41.9% | SK-MEL-28 melanoma 5.71%
inactive: HT29 colon 11% | SNB-75 CNS 26.3% | SNB-19 CNS 12.8% | U251 CNS 11.5%

CS(=O)(=O)Nc1cc(-c2ccc3ncc(C#N)c(Nc4cccc(Cl)c4F)c3c2)cnc1Cl
active: HCT-15 colon 8.27% | HT29 colon 2.88% | SNB-19 CNS 5.43% | U251 CNS -8.19% | PC-3 prostate -16.3% | SK-MEL-5 melanoma -89.9% | UACC-62 melanoma -32% | LOX IMVI melanoma -62.2% | SK-MEL-28 melanoma 2.61%
inactive: SNB-75 CNS 47.9%

CC1(C)CC[C@]2(C(=O)N3CCOCC3)CC[C@]3(C)C(=CC[C@@H]4[C@@]5(C)C/C(=C/c6ccco6)C(=O)C(C)(C)[C@@H]5CC[C@]43C)[C@@H]2C1
inactive: HCT-15 colon 81.5% | HT29 colon 82.7% | SNB-75 CNS 28.6% | SNB-19 CNS 100% | U251 CNS 101% | PC-3 prostate 60.3% | SK-MEL-5 melanoma 94.2% | UACC-62 melanoma 80.3% | LOX IMVI melanoma 63.9% | SK-MEL-28 melanoma 91.6%

O=C(CN1CCN(c2cc(=O)n(-c3ccccc3)c3ccccc23)CC1)Nc1nc(-c2ccccc2)cs1
inactive: HCT-15 colon 25.2% | HT29 colon 73% | SNB-75 CNS 71.6% | SNB-19 CNS 85.2% | U251 CNS 59.2% | PC-3 prostate 32.5% | UACC-62 melanoma 63.9% | LOX IMVI melanoma 49.4% | SK-MEL-28 melanoma 71.2%
active: SK-MEL-5 melanoma 5.29%

CN1c2ccccc2Sc2cc(C=C(C#N)C#N)ccc21
inactive: HCT-15 colon 101% | HT29 colon 111% | SNB-75 CNS 79.8% | SNB-19 CNS 97.6% | U251 CNS 98% | PC-3 prostate 105% | SK-MEL-5 melanoma 100% | UACC-62 melanoma 46.5% | LOX IMVI melanoma 87.3% | SK-MEL-28 melanoma 104%

C#CCNC1CCC(c2csc(C#C)n2)=C1C (stereo not given)
active: U251 CNS 4.13% | LOX IMVI melanoma -90.7%
inactive: HCT-15 colon 96.6% | HT29 colon 50.7% | SNB-75 CNS 113% | SNB-19 CNS 90.6% | PC-3 prostate 80.8% | SK-MEL-5 melanoma 90% | UACC-62 melanoma 76.8% | SK-MEL-28 melanoma 97%

NC(=O)c1cccc(-n2ccc3cc(NC(=O)Nc4ccc(N5CCOCC5)c(C(F)(F)F)c4)ccc32)n1
inactive: HCT-15 colon 10.4%
active: HT29 colon 4.89% | SNB-75 CNS -24.4% | SNB-19 CNS 2.44% | U251 CNS 0.717% | PC-3 prostate 5.77% | SK-MEL-5 melanoma -79.6% | UACC-62 melanoma -16.1% | LOX IMVI melanoma -10.9% | SK-MEL-28 melanoma -0.669%

CCOC(=O)c1c(Nc2ccccc2)nn2c(-c3ccc(OC)cc3)ccnc12
inactive: HCT-15 colon 48.6% | HT29 colon 74.9% | SNB-75 CNS 82.7% | SNB-19 CNS 109% | U251 CNS 89.2% | PC-3 prostate 99.2% | SK-MEL-5 melanoma 71.3% | UACC-62 melanoma 95.1% | LOX IMVI melanoma 80.3% | SK-MEL-28 melanoma 89.9%

C=C(C=O)[C@@H]1CC[C@]2(C)[C@H](C(=O)C=C3[C@H]4C[C@](C)(C(=O)OC)CC[C@]4(C)CC[C@]32C)[C@@]1(C)CCC#N
inactive: SNB-75 CNS 66.1% | SNB-19 CNS 30.7% | PC-3 prostate 11.2%
active: HCT-15 colon -45.3% | HT29 colon -5.25% | U251 CNS 2.98% | SK-MEL-5 melanoma -88% | UACC-62 melanoma -19% | LOX IMVI melanoma -83.2% | SK-MEL-28 melanoma -38.3%
